# Test results from the supplement of paper PMC6897291.
# Tests used:
# [1] = system: U-2932; experiment: growth inhibition by drug alone (1 - RLU/untreated control) (fraction); higher = stronger inhibition; settings: 177Lu-lilotomab satetraxetan 0 ug/ml
# In short: (§1)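 RIVA or U-2932 cells were left untreated or pretreated for 18 h with a radiolabelled anti-CD37 antibody conjugate (~600 MBq/mg) at 0.5 µg/ml for RIVA or 1 µg/ml for U-2932. The cells were then washed and seeded at 3,000 cells/well on plates pre-printed with the Selleck Cambridge Cancer Compound library, dosed at 10/100 nM for RIVA and 10/1,000 nM for U-2932. From day 3, RealTime-Glo luminescence was read daily after 1 h at 37°C. Growth inhibition was taken as one minus RLU over the mean of the untreated no-drug wells, of which there were 48 per plate.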
# [2] = system: RIVA; experiment: as above; settings: 177Lu-lilotomab satetraxetan 0 ug/ml
# In short: as §1
# [3] = system: U-2932; experiment: growth inhibition by drug plus 177Lu-lilotomab satetraxetan (1 - RLU/untreated control) (fraction); higher = stronger inhibition; settings: 177Lu-lilotomab satetraxetan 1 ug/ml
# In short: as §1
# [4] = system: RIVA; experiment: as above; settings: 177Lu-lilotomab satetraxetan 0.5 ug/ml
# In short: as §1
SMILES,"growth inhibition by drug alone ([1]; 10 nM, time (day): 3)","growth inhibition by drug alone ([1]; 10 nM, time (day): 4)","growth inhibition by drug alone ([1]; 10 nM, time (day): 5)","growth inhibition by drug alone ([1]; 10 nM, time (day): 6)","growth inhibition by drug alone ([1]; 1000 nM, time (day): 3)","growth inhibition by drug alone ([1]; 1000 nM, time (day): 4)","growth inhibition by drug alone ([1]; 1000 nM, time (day): 5)","growth inhibition by drug alone ([1]; 1000 nM, time (day): 6)","growth inhibition by drug alone ([2]; 10 nM, time (day): 3)","growth inhibition by drug alone ([2]; 10 nM, time (day): 4)","growth inhibition by drug alone ([2]; 10 nM, time (day): 5)","growth inhibition by drug alone ([2]; 10 nM, time (day): 6)","growth inhibition by drug alone ([2]; 100 nM, time (day): 3)","growth inhibition by drug alone ([2]; 100 nM, time (day): 4)","growth inhibition by drug alone ([2]; 100 nM, time (day): 5)","growth inhibition by drug alone ([2]; 100 nM, time (day): 6)","growth inhibition by drug plus 177Lu-lilotomab satetraxetan ([3]; 10 nM, time (day): 3)","growth inhibition by drug plus 177Lu-lilotomab satetraxetan ([3]; 10 nM, time (day): 4)","growth inhibition by drug plus 177Lu-lilotomab satetraxetan ([3]; 10 nM, time (day): 5)","growth inhibition by drug plus 177Lu-lilotomab satetraxetan ([3]; 10 nM, time (day): 6)","growth inhibition by drug plus 177Lu-lilotomab satetraxetan ([3]; 1000 nM, time (day): 3)","growth inhibition by drug plus 177Lu-lilotomab satetraxetan ([3]; 1000 nM, time (day): 4)","growth inhibition by drug plus 177Lu-lilotomab satetraxetan ([3]; 1000 nM, time (day): 5)","growth inhibition by drug plus 177Lu-lilotomab satetraxetan ([3]; 1000 nM, time (day): 6)","growth inhibition by drug plus 177Lu-lilotomab satetraxetan ([4]; 10 nM, time (day): 3)","growth inhibition by drug plus 177Lu-lilotomab satetraxetan ([4]; 10 nM, time (day): 4)","growth inhibition by drug plus 177Lu-lilotomab satetraxetan ([4]; 10 nM, time (day): 5)","growth inhibition by drug plus 177Lu-lilotomab satetraxetan ([4]; 10 nM, time (day): 6)","growth inhibition by drug plus 177Lu-lilotomab satetraxetan ([4]; 100 nM, time (day): 3)","growth inhibition by drug plus 177Lu-lilotomab satetraxetan ([4]; 100 nM, time (day): 4)","growth inhibition by drug plus 177Lu-lilotomab satetraxetan ([4]; 100 nM, time (day): 5)","growth inhibition by drug plus 177Lu-lilotomab satetraxetan ([4]; 100 nM, time (day): 6)"
Cc1ccc(Nc2nccc(N(C)c3ccc4c(C)n(C)nc4c3)n2)cc1S(N)(=O)=O [Pazopanib],0.0671,0.059,0.0169,-0.0275,0.0873,0.113,0.0564,-0.194,0.149,0.0444,-0.0206,-0.258,0.117,0.0561,0.0246,-0.0758,0.0594,0.0779,0.0787,0.118,-0.00732,0.0799,0.0706,0.00785,0.437,0.548,0.557,0.564,0.418,0.47,0.488,0.477
COC(=O)Nc1nc2cc(C(=O)c3cccs3)ccc2[nH]1 [Nocodazole],0.162,0.111,0.0124,-0.0733,0.959,0.967,0.972,0.977,–,–,–,–,–,–,–,–,0.00977,0.0511,0.0524,0.13,0.971,0.978,0.982,0.984,0.402,0.532,0.541,0.547,0.956,0.968,0.974,0.979
Cc1c(CCOc2ccc(C(=O)O)cc2)c2cc(Cl)ccc2n1C(c1ccccc1)c1ccccc1,0.00805,-0.00114,-0.0847,-0.0955,-0.0489,-0.0693,-0.125,-0.133,–,–,–,–,–,–,–,–,-0.0474,-0.0119,0.00779,0.0213,0.0043,0.0519,0.061,0.147,0.505,0.573,0.594,0.582,0.296,0.41,0.419,0.435
CN1CCN(CCOc2cc(OC3CCOCC3)c3c(Nc4c(Cl)ccc5c4OCO5)ncnc3c2)CC1 [Saracatinib (AZD0530)],0.0465,0.00941,-0.0204,-0.381,-0.139,-0.146,-0.173,-0.33,–,–,–,–,–,–,–,–,-0.0675,-0.00671,0.0506,0.0536,-0.174,-0.108,-0.0137,0.1,0.366,0.494,0.508,0.537,0.458,0.536,0.549,0.544
Nc1nc(N)c(N=O)c(OCC2CCCCC2)n1,-0.102,-0.0718,-0.059,0.0483,-0.102,-0.0762,-0.0902,-0.132,–,–,–,–,–,–,–,–,-0.0542,-0.0355,-0.000656,0.134,-0.0976,-0.0168,0.00555,0.0733,0.229,0.419,0.456,0.476,0.322,0.426,0.43,0.399
Cn1nnc2c(C(N)=O)ncn2c1=O [Temozolomide],0.0892,0.0648,-0.0333,-0.0967,-0.0354,0.0378,-0.0162,-0.101,–,–,–,–,–,–,–,–,0.00136,0.0294,0.0193,0.0893,-0.0214,0.119,0.126,0.194,0.398,0.513,0.538,0.549,0.493,0.527,0.53,0.509
C[C@@H](Oc1cc(-c2cnn(C3CCNCC3)c2)cnc1N)c1c(Cl)ccc(F)c1Cl,0.0921,0.0793,0.115,-0.0753,0.154,0.193,0.301,0.419,0.00835,0.0307,-0.0637,-0.409,-0.398,-0.211,-0.28,-0.62,0.0291,0.0614,0.116,0.192,0.115,0.223,0.397,0.566,0.466,0.573,0.592,0.61,0.405,0.523,0.532,0.543
Nc1nc(F)nc2c1ncn2[C@@H]1O[C@H](CO)[C@@H](O)[C@@H]1O [Fludarabine (Fludara)],0.0811,0.031,-0.102,-0.129,0.0221,0.000892,-0.0649,-0.0258,–,–,–,–,–,–,–,–,0.0486,0.0769,0.126,0.16,0.00481,0.105,0.131,0.185,0.546,0.58,0.591,0.585,0.504,0.553,0.573,0.585
CCN(CC)C(=S)SSC(=S)N(CC)CC [Disulfiram (Antabuse)],0.0412,0.0424,-0.018,-0.236,0.981,0.982,0.981,0.981,-0.0278,-0.1,-0.147,-0.282,-0.227,-0.194,-0.203,-0.423,0.000112,0.0295,0.0516,0.0837,0.981,0.983,0.982,0.983,0.402,0.529,0.548,0.549,0.209,0.379,0.394,0.386
